Holding throughout (design): scale not given: direction of the effect not stated beside the values
Test [1] deals with Protein translocase subunit SecA (Escherichia coli (strain K12)) (UniProt P10408). The test can be described thus: Assay to Identify E. coli SecA ATPase Inhibitors. The format is functional. To be noted: 30 µM.
Test [2] deals with T1, Ubiquitin-activating enzyme e1, putative (Leishmania donovani (strain BPK282A1)) (UniProt E9BSI1).
T1 sequence (whole entry): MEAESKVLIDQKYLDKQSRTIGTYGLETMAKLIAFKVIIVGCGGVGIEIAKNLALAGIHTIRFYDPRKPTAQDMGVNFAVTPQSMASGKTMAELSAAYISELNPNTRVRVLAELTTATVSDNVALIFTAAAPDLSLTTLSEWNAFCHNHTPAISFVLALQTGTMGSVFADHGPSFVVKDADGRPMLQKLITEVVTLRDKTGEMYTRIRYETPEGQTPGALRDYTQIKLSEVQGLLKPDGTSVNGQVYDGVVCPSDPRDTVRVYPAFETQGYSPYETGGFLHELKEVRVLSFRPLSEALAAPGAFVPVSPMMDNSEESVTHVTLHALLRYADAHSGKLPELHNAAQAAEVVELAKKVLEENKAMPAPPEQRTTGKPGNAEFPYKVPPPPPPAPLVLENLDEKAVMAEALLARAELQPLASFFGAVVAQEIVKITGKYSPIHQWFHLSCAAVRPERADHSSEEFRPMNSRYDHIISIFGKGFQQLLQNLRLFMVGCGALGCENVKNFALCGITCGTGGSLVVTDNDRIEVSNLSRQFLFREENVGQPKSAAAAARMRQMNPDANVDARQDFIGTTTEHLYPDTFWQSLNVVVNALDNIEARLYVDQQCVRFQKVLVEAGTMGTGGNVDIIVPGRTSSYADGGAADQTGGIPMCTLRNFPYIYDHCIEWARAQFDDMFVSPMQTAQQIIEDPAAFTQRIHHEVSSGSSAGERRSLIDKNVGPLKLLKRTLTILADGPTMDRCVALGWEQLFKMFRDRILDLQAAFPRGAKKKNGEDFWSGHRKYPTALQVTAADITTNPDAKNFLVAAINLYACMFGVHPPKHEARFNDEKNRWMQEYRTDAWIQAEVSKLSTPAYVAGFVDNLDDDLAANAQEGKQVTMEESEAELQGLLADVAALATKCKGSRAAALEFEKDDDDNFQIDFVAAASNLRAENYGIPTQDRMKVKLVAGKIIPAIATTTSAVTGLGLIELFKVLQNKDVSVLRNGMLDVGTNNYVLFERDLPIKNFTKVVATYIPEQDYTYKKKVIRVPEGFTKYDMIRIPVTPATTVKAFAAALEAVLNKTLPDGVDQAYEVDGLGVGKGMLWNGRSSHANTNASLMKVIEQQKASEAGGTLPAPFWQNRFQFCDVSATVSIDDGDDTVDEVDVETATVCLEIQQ
The test can be described thus: Leishmania donovani Ubiquitin Activating Enzyme (LdE1). To be noted: 30 µM. In kind it is functional.

The target in test [3] is Sialic acid-binding Ig-like lectin 9 (Homo sapiens) (UniProt Q9Y336). Put plainly: Hs-Siglec9 ALPHAscreen SOP 20170721. The following applies: 10 µM.
Sequence of Sialic acid-binding Ig-like lectin 9 (Homo sapiens) (Q9Y336 whole entry): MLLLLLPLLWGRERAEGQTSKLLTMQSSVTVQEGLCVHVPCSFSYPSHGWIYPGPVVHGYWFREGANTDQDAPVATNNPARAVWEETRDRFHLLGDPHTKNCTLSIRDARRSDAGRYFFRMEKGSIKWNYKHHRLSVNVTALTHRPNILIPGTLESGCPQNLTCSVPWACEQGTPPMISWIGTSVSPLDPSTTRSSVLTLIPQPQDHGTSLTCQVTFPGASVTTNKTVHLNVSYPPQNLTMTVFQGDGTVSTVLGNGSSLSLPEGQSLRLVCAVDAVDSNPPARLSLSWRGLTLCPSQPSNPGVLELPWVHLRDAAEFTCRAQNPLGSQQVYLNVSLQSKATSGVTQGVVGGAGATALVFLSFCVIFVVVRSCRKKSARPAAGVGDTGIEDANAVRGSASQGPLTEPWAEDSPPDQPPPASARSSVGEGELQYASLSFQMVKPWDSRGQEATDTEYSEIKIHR
Test [4] has as its system Trypanosoma cruzi. Put plainly: Trypanosoma cruzi phosphomannomutase and mannose-1-phosphate guanylyltransferase assay. To be noted: 10 µM. The format is functional.
For test [5], the target named is T2, Arginase-2, mitochondrial (Homo sapiens) (UniProt P78540).
T2 sequence (whole entry): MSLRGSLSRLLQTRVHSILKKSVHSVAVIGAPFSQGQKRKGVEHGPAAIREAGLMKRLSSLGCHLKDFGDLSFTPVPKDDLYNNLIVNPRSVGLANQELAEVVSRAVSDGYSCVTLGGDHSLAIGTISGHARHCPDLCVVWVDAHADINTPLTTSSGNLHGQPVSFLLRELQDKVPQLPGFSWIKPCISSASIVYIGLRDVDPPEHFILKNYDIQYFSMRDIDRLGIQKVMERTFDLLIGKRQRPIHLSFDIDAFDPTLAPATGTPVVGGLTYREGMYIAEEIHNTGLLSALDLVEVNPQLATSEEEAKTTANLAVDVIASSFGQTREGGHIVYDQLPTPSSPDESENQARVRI
Put plainly: in vitro enzyme assay to detect the production of urea directly proportional to the activity of Arginase II. Also: in the data most compounds retested in dose-response had high values. The format is functional. The following applies: 33.3 µM.

Test [6] has as its target T3, Proteasome subunit beta (Trypanosoma cruzi) (UniProt O96673).
T3 sequence (whole entry): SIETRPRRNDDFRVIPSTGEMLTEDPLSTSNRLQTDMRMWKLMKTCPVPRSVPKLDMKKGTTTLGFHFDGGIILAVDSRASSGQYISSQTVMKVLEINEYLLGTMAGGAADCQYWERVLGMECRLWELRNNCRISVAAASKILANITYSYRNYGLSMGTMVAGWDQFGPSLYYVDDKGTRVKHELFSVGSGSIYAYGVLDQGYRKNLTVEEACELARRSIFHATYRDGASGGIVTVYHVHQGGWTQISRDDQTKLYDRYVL
Put plainly: Trypanosoma cruzi proteasome chymotrypsin-like activity (TcProtChymo) assay. Also: in the data most compounds retested in dose-response had high values. The format is functional. To be noted: 9.37 µM.

The species entered for test [7] is Homo sapiens. Put plainly: To identify inhibition of the IFN signalling (Jak-Stat) pathway via expression of an eGFP reporter gene under the control of an IFN-stimulated response element (ISRE) containing MxA promoter. To be noted: 30 µM. In kind it is functional. In general terms: A reporter such as luciferase makes a cellular process visible.
Test [8] addresses T4, Tyrosyl-tRNA synthetase, putative (Trypanosoma cruzi (strain CL Brener)) (UniProt Q4DSP6).
T4 sequence (whole entry): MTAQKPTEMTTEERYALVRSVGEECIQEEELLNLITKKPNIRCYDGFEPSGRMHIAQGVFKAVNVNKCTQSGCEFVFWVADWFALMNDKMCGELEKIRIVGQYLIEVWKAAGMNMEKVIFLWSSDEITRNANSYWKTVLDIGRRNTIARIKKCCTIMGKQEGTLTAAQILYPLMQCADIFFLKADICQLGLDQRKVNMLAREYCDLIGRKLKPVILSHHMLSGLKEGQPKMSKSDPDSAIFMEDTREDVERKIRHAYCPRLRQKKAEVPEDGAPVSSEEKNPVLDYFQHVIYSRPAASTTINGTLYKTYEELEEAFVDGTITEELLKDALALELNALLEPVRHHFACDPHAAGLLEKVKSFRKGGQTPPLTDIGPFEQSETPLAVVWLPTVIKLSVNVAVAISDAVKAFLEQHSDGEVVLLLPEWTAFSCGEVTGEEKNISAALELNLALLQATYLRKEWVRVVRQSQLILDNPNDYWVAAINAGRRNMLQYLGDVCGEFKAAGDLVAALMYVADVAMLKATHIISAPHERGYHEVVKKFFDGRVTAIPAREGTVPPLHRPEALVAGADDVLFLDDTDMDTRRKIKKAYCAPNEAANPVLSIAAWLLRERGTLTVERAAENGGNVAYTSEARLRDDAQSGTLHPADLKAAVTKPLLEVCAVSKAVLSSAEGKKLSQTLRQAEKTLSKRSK
Put plainly: Trypanosoma cruzi tyrosyl tRNA synthetase (TcYRS) _High Tyrosine SOP. Also: in the data most compounds retested in dose-response had high values. The format is functional. To be noted: 30 µM.

Test [9] deals with T4, Tyrosyl-tRNA synthetase, putative (Trypanosoma cruzi (strain CL Brener)). Put plainly: Trypanosoma cruzi tyrosyl tRNA synthetase (TcYRS) SOP. The format is functional. The following applies: 30 µM.
For test [10], the target named is Chromo domain-containing protein 1 (Saccharomyces cerevisiae (strain ATCC 204508 / S288c) (Baker's yeast)) (UniProt P32657). Put plainly: ScCHD-1 Enzyme Inhibition Assay. Also: in the data most compounds retested in dose-response had high values. The format is functional. The following applies: 30 µM.
Sequence of Chromo domain-containing protein 1 (Saccharomyces cerevisiae (strain ATCC 204508 / S288c) (Baker's yeast)) (P32657 whole entry, the tested form may be a part): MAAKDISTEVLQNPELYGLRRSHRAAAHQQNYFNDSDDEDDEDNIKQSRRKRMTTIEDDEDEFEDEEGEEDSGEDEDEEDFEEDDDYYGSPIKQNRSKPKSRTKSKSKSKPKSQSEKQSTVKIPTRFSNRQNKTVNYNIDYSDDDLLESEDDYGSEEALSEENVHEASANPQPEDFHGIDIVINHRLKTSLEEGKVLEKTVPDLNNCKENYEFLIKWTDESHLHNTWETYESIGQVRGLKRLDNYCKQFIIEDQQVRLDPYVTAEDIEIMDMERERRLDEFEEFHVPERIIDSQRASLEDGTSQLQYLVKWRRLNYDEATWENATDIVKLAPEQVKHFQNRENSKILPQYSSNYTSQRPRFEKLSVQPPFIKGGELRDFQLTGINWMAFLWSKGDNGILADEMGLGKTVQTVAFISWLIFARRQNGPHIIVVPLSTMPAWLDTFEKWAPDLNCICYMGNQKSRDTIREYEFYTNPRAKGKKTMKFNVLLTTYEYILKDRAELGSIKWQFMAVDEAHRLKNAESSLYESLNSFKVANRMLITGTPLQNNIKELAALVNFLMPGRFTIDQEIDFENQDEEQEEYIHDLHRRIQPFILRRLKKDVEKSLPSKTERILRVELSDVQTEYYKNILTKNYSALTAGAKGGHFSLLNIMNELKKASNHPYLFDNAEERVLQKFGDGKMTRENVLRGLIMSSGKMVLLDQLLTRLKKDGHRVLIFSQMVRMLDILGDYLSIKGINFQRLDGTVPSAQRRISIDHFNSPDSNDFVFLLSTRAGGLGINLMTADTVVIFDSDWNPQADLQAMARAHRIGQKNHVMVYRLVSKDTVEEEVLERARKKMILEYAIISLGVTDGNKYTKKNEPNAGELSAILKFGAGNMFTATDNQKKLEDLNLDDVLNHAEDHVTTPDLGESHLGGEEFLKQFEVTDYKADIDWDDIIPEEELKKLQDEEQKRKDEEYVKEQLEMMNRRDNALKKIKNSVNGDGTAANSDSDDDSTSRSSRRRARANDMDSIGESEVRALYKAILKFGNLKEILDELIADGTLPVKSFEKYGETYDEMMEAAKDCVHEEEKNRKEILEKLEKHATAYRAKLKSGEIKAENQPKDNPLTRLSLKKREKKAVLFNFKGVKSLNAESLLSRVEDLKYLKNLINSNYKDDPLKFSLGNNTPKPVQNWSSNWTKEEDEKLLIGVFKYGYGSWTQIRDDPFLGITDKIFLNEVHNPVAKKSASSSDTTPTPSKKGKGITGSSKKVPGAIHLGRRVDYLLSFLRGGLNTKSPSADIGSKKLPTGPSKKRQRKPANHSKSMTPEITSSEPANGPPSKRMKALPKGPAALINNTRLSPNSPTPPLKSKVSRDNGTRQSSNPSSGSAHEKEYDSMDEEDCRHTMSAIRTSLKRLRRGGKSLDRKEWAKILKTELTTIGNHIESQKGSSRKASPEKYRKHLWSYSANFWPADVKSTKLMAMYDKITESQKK

SMILES strings stand for the structures. For part of these data: Results with a measured potency or affinity are listed apart.

Sequence of Protein translocase subunit SecA (Escherichia coli (strain K12)) (P10408 whole entry): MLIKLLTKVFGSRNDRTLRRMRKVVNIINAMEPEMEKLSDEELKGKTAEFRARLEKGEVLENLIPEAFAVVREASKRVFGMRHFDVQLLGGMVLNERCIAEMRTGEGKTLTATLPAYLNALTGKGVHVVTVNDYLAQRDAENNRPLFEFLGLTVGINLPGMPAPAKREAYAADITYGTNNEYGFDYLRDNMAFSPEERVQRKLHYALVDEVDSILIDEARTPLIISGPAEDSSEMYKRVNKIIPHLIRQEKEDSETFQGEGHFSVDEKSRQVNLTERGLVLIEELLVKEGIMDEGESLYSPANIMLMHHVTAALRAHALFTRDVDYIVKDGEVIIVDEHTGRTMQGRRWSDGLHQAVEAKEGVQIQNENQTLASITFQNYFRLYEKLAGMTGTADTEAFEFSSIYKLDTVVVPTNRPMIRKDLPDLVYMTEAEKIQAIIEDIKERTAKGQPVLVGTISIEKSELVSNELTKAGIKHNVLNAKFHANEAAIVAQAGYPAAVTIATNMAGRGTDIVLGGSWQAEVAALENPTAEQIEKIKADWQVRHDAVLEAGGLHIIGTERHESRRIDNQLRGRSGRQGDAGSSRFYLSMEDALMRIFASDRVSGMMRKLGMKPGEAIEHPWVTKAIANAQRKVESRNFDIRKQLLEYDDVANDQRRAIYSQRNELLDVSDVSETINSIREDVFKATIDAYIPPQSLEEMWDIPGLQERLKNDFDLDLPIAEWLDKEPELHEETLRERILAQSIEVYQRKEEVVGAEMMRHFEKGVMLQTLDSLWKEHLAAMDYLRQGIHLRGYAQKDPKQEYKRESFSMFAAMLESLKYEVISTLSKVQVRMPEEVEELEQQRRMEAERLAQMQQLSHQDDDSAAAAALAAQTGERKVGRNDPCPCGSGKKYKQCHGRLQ

`CC(C(=O)Nc1ncccn1)N1CCCN(c2nccs2)CC1` (stereo not given): the Percent Effect in [1] is -0.557%; in [2], 15.4%; in [3], -8.35%; in test [4], -7.04%; in test [5], 2.05%; in [6], 14.8%. Further, the Percent Effect in [7] is 22.9%; in test [8] it was 4.31%; in [9] it was 1.21%; in test [10] it was -2.28%.

Consider `CN(C)[C@@H]1CN(Cc2ccoc2)C[C@@H]2CCCO[C@@H]21`, for which the Percent Effect was 0.454% in test [1]; -11.7% in test [2]; 0.192% in [3]; -1.46% in [4]; -1.62% in test [5]; 5.74% in test [6]. The Percent Effect was -2.15% in test [7], 0.526% in test [8], -2.56% in [9] and -1.39% in test [10].

Regarding `Nc1cc(CCC2CN(Cc3ccc(C(=O)O)cc3)CCO2)ccn1` (stereo not given), the Percent Effect is -3.81% in test [1]; 9.33% in test [2]; -7.05% in test [3]; -5.72% in test [4]; -1.77% in test [5]; 13% in test [6]. In addition, the Percent Effect in test [7] is 12.6%; in test [8], -1.06%; in [9], 2.5%; in test [10] it was -22%.

Consider `CNc1ccc(CC2CCCN(C(=O)c3cnc(C)nc3)C2)nn1` (stereo not given), for which the Percent Effect was 0.212% in test [1]; 12% in [2]; -9.66% in test [3]; -0.197% in test [4]; 4.87% in test [5]; 17.1% in test [6]. The Percent Effect in [7] was 12.2%; in [8], 5.29%; in [9], 12.5%; in test [10] it was -20.6%.

On to `CCNc1cc2c(nn1)CCN(C(=O)c1ccc(CNC(C)=O)o1)C2`, for which the Percent Effect is -4.81% in [1]; 8% in test [2]; 4.09% in [3]; -1.81% in test [4]; 3.99% in test [5]; 6.36% in [6]. Also, the Percent Effect in [7] was 5.79%; in [8], 3.68%; in test [9], 15.4%; in test [10], -12.3%.

Consider `CCN1C(=O)CCCC12CCCN(C(=O)c1conc1C)C2` (stereo not given), for which the Percent Effect in [1] was -1.85%; in [2] it was 3.9%; in test [3] it was -5.23%; in test [4] it was -3.75%; in test [5] it was -0.457%; in test [6], 5.75%. Moreover, the Percent Effect is 14% in test [7], -4.83% in test [8], -5% in test [9] and -2.52% in test [10].

Regarding `CCCc1noc(CN2CCCC2c2c(C)nn(C)c2OC)n1` (stereo not given), the Percent Effect in test [1] was -8.89%; in test [2] it was -2.67%; in [3], -1.2%; in test [4], -1.61%; in [5], 3.1%; in test [6], 2.29%. Further, the Percent Effect in test [7] is 9.23%; in [8] it was -2.63%; in test [9], -2.56%; in [10], -6.05%.

In the case of `Cc1ccc(C(=O)N2CCC3(CC2)CCN(CCN(C)C)C3=O)cn1`, the Percent Effect in test [1] was -3.6%; in test [2], 6.49%; in [3] it was -4.15%; in [4] it was -1.31%; in test [5], -0.457%; in [6], 6.44%. For the same molecule, the Percent Effect in test [7] is 11.3%; in test [8], 7.73%; in [9], 7.5%; in [10], -6.63%.

For `CCO[C@H]1CO[C@@]2(CCCN(S(=O)(=O)c3ccccc3)C2)C1`, the Percent Effect in test [1] is -1.1%; in [2], 24.7%; in test [3], -3.22%; in test [4], -3.02%; in test [5], 11.3%; in test [6], 17.7%. In addition, the Percent Effect in test [7] turned out to be 10.2%; in test [8], 2.63%; in test [9] it was 0%; in test [10], 6.62%.

As to `Cc1ncccc1O[C@H]1CCN(C(=O)Cc2cccs2)CC[C@@H]1O`, the Percent Effect in [1] was -5.37%; in test [2], 17.3%; in test [3], 6.84%; in test [4] it was 1.18%; in [5] it was -0.443%; in test [6], 10.8%. The Percent Effect was 7.57% in test [7], 6.35% in test [8], 15% in [9] and -22.2% in test [10].

Turning to `CCOCC1CN(Cc2cnn(C)c2)Cc2nn(C)cc21` (stereo not given), the Percent Effect is 0.939% in test [1]; -3.9% in [2]; -4.11% in [3]; -5.36% in test [4]; 0.81% in test [5]; 10.2% in test [6]. Besides, the Percent Effect in test [7] is 4.03%; in test [8], -1.58%; in test [9], 0%; in test [10], 2.52%.

As for `Cc1nc(C2CCCN2Cc2ncc(C(C)C)o2)no1` (stereo not given), the Percent Effect in test [1] was -0.503%; in test [2] it was 2.67%; in [3] it was -1.37%; in [4], -0.803%; in [5] it was -0.444%; in test [6], 1.44%. Besides, the Percent Effect in [7] was 13.4%; in test [8], -1.58%; in test [9], -5.13%; in test [10], -7.52%.

Source of the values: ChEMBL document CHEMBL3988442, “University of Dundee, Small-Polar-MMV Screening Library” (2021).
